PubChem BioAssay AID2284324 (EPA ToxCast)
Records with an inconclusive call do not appear. The source made the active and inactive calls. How the source made its calls: active means hit-call score of the fitted dose curve at least 0.9, where 1 is the maximum; inconclusive means response in the unintended direction; inactive means score below 0.9.

System: Japanese medaka Glucocorticoid Receptor (GR), gene 101170451
Assay: ATG_jmGR_EcoTox2: Attagene TRANS-FACTORIAL EcoTox-2 HepG2 Assay for Japanese medaka Glucocorticoid Receptor (GR)
Description: ATG_EcoTox2 is a cell-based, multiplexed assay created by modifying the existing Attagene TRANS-FACTORIAL system to include a panel of nuclear receptors from some or all the following species: human (Homo sapiens), african clawed frog (Xenopus laevis), rainbow trout (Oncorhynchus mykiss), japanese medaka (Oryzias latipes), and zebrafish (Danio rerio). The ECOTOX2-FACTORIAL format uses HepG2, a human liver cell line, with measurements taken at 24 hours after chemical dosing in a 24-well plate. ATG_jmGR_EcoTox2 is one of 29 assay components calculated in the ATG_EcoTox2 assay. It is designed to make measurements of mRNA induction, a form of inducible reporter, as detected with fluorescence intensity signals by Reverse transcription polymerase chain reaction (RT-PCR) and Capillary electrophoresis technology.The assay endpoint ATG_jmGR_EcoTox2 was analyzed in the positive analysis fitting direction relative to DMSO as the negative control and baseline of activity. Using a type of inducible reporter, measures of mRNA for gain-of-signal activity can be used to understand the reporter gene at the transcription factor-level as they relate to the gene for glucocorticoid receptor. Furthermore, this assay endpoint can be referred to as a primary readout, because this assay has produced multiple assay endpoints where this one serves a reporter gene function. […]

Structure (SMILES)	outcome
O=P(Oc1ccccc1)(Oc1ccccc1)Oc1ccccc1	inactive
CCCCOCN(C(=O)CCl)c1c(CC)cccc1CC	inactive
